Compound activity as filed in PubChem BioAssay.
Only some compounds are listed: those with a hit (about 4.6% of all), similar ones and a draw of the others.
PfHsp90 yeast 2: reduces growth (ATP signal) of yeast expressing P. falciparum Hsp90; 310,000 compounds, 0.32% hits; S. cerevisiae expressing PfHsp90, BacTiter-Glo ATP, 48 h; yeast lacking PDR1 and PDR3 efflux regulators; inhibition, % at 9.4 µM; AID 504621;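 active means every replicate shows inhibition above about 80%, whatever the replicate mean, limit read from the data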;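 further: 0% = DMSO neutral controls and 100% = 20 µM radicicol positive controls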
SKKanGAS inh: blocks kanamycin growth of S. pyogenes SKKanGAS strain. BacTiter-Glo, 6 h. inhibition, % at 7.5 µM. 300,000 compounds, 1.3% hits;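 active means mean replicate score, as percent of positive control median, at least 50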;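 further: strain carries kanamycin resistance gene driven by streptokinase promoter and grows in 40 µg/ml kanamycin; loss of luminescence reflects streptokinase promoter inhibition or plain growth inhibition; 0% = median of DMSO wells and 100% = positive control at its reference dose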
TIM10 inh: inhibits growth of TIM10 yeast strain | inhibition, % at 10 µM | AID 463195 | 330,000 compounds, 1.4% hits | S. cerevisiae TIM10 strain growth, BacTiter-Glo luminescence, 24 h;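 active means inhibition of 40% or more at the single tested concentration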;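 further: wild-type TIM10 isogenic control strain grown at permissive 25 °C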
tim10-1 inh: tim10-1 yeast growth inhibition. inhibition, % at 20 µM. 330,000 compounds, 2.2% hits. S. cerevisiae tim10-1 ts strain growth, BacTiter-Glo, 24 h;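 active means inhibition of at least 40%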;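 further: mutant grown at 25 °C; 0% = DMSO wells with yeast and 100% = wells holding no yeast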
tim23-1 inh: tim23-1 yeast growth inhibition. S. cerevisiae tim23-1 growth, BacTiter-Glo luminescence, 24 h. inhibition, % at 20 µM. 330,000 compounds, 1.3% hits. AID 463212;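 active means growth inhibition of the mutant yeast at or above 50%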;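 further: temperature-sensitive mutant grown at 25 °C; plate controls were DMSO-treated mutant yeast for no effect and medium wells lacking yeast for full effect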
NALP3 yeast inh: inhibitors of NALP3 inflammasome in yeast. Yeast reconstituted NLRP3/ASC/caspase-1, beta-gal luminescence, 24 h. inhibition, % at 10 µM. 330,000 compounds, 0.39% hits. AID 2825;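 active means inhibition of 50% or more; inactive means inhibition below 50%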;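 further: plate controls were induced DMSO wells for no effect and uninduced yeast grown without galactose for full effect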
tim10 confirm: TIM10 yeast growth inhibition, confirmed | shares compounds with TIM10 inh | 4,600 compounds, 63% hits | inhibition, % at 10 µM | S. cerevisiae tim10 strain growth, BacTiter-Glo luminescence, 24 h;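 active means inhibition of yeast growth at or above a set limit in either of two replicates at 10 µM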;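 further: this counterscreen used the strain with wild-type TIM10; 0% = yeast with DMSO and 100% = medium wells lacking yeast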
Starred values were filed as active, the others as inactive; u = inconclusive; x = not tested or not shown.

SMILES | PfHsp90 yeast 2 | SKKanGAS inh | TIM10 inh | tim10-1 inh | tim23-1 inh | NALP3 yeast inh | tim10 confirm
C[N+](C)(C)C(Cc1c[nH]c2ccccc12)C(=O)[O-] (stereo unspecified) | x | 1.4 | -3.7 | -1.3 | -5.5 | 7.0 | x
Cn1c(CC(=O)Nc2ccc(Cl)c(Cl)c2)n[nH]c1=S | 4.8 | 0.1 | -4.9 | -2.5 | 1.0 | 11.8 | x
Cc1nc(S/C(C(=O)O)=C2/C(=O)Nc3ccccc32)n[nH]1 | 18.7 | -13.1 | 41.3* | 31.9 | 41.3 | 23.4 | 38.5*
Cc1cccc(NC(=O)CN2C(=O)S/C(=C\c3ccc(-c4cccc(C(=O)O)c4C)o3)C2=O)c1 | 1.7 | u | 9.3 | 25.3 | 17.3 | 23.3 | x
C=CCNc1ncnc2sc(SC)nc12 | 1.8 | -7.6 | 12.9 | 8.9 | 21.4 | 14.7 | x
CCN1C(=O)/C(=C/c2nc3ccccc3c(=O)n2-c2ccccc2)c2ccccc21 | -7.3 | 10.8 | 42.9* | 24.7 | 42.3 | -4.8 | 25.9
O=C1CSC(c2cn(-c3ccccc3)nc2-c2cc3ccccc3oc2=O)N1Cc1ccco1 (stereo unspecified) | x | 2.1 | 42.3* | 32.6 | 26.8 | 2.2 | 7.7
CC1CCC2(CC1)NC(=O)N(CC(=O)NCCc1ccc(F)cc1)C2=O (stereo unspecified) | -14.0 | x | 68.3* | -11.5 | -1.7 | 12.7 | -9.2
CCCC[n+]1c(-c2ccc(Cl)cc2Cl)csc1Nc1ccccc1 | -5.9 | 5.1 | 8.5 | 9.8 | -1.6 | 13.5 | x
CC(C)CCN(C(=O)C1=COCCO1)c1c(N)n(Cc2ccccc2)c(=O)[nH]c1=O | x | -0.9 | -2.2 | 5.9 | 14.2 | 4.8 | x
Cc1cc(C)n(-c2nc(NC(C)(C)C)nc(NC(C)(C)C)n2)n1 | -30.9 | 111.2* | 45.0* | 35.1 | 41.9 | -14.7 | 43.0*
O=C(COc1ccccc1)Nc1ccc(S(=O)(=O)N2CCCCCC2)cc1 | -5.4 | 11.0 | 71.1* | 37.7 | 35.3 | 1.1 | 59.7*
CC(C)CNC(=S)NC(=O)c1ccc(Cl)cc1Cl | -20.6 | -1.9 | 54.6* | 39.0 | 17.6 | -65.9 | 52.1*
Clc1ccc(-c2noc(CSc3nnc(Cc4cccs4)n3-c3ccccc3)n2)cc1 | 3.1 | 9.0 | 97.2* | 30.7 | 33.6 | 13.2 | 21.8
Cc1cccc(NC(=O)c2ccc([N+](=O)[O-])o2)n1 | x | 18.4 | 59.8* | 5.2 | -18.5 | 3.2 | -26.1
CCOC(=O)C1CCN(S(=O)(=O)c2ccc3c(c2)CC(C)N3C(=O)C2CC2)CC1 (stereo unspecified) | 29.9 | 21.0 | 40.4* | 2.0 | 36.3 | 12.5 | 48.8*
Cc1ccc(-c2nnc(Nc3ccc4c(c3)OCO4)c3ccccc23)cc1S(=O)(=O)NC(C)C | 6.5 | 26.1 | 10.8 | 18.2 | 13.0 | -0.8 | x
O=Cc1cc(N=Nc2cccc(C(=O)O)c2)ccc1O | 15.9 | -0.2 | 16.4 | 1.3 | 5.5 | 38.3 | x
Cc1ccc(-c2noc(CSc3nnc(-c4ccncc4)n3-c3ccc(C)cc3)n2)cc1 | -16.2 | -16.3 | 42.8* | 37.7 | 40.0 | -9.5 | 38.9*
O=C(/C(=N/N=C/c1ccc(O)c(O)c1O)c1ccccc1)c1ccccc1 | -20.3 | 12.0 | 44.6* | 12.7 | 44.7 | 1.3 | -1.1
CC(C)CC(=O)NC(=S)Nc1ccc(NC(=O)c2cccs2)cc1 | -5.7 | 6.5 | 51.4* | 8.1 | 21.5 | 14.3 | 30.3
O=C1CCC(C(=O)OCC(=O)N2N=C3/C(=C/c4ccccc4)CCCC3C2c2ccccc2)N1 (stereo unspecified) | x | 4.2 | 42.1* | 17.5 | 29.3 | 1.9 | 19.0
O=C(O)C1Sc2[nH]c(=O)sc2C2c3cc(Br)ccc3OC(=O)C12 (stereo unspecified) | 21.9 | 2.2 | 43.6* | 22.4 | 29.8 | 7.3 | 33.2*
O=C1OCCN1C(=O)[C@H]1[C@H](c2ccc(F)cc2)C(c2cccc(Cl)c2)=NN1c1ccccc1 | -27.5 | x | 11.3 | 32.4 | 46.4 | x | x
CCCc1ccc(Oc2c(-c3ccc(O)c(C)c3O)n[nH]c2C)cc1 | 7.5 | 95.3* | 62.9* | -80.5 | -296.6 | 22.7 | 73.2*
SMILES | PfHsp90 yeast 2 | SKKanGAS inh | TIM10 inh | tim10-1 inh | tim23-1 inh | NALP3 yeast inh | tim10 confirm
O=Cc1cc(N=Nc2ccccc2Cl)ccc1O | -26.1 | 77.9* | 62.0* | 11.6 | 28.9 | 47.1 | 76.0*
COc1cccc(N2CCN(C(=O)c3ccc4nc(N5CCC(C)CC5)sc4c3)CC2)c1 | x | 21.6 | 41.6* | 31.0 | 39.1 | 16.5 | 41.9*
O=[N+]([O-])C(=C1Nc2ccccc2N1)/C(Cl)=C(/Cl)Br | 4.2 | -0.2 | 57.1* | 25.6 | 37.2 | -8.1 | 41.0*
Cc1ccc(N2C(=O)CC(N3CCN(C)CC3)C2=O)cc1 (stereo unspecified) | x | -0.6 | 1.3 | 8.6 | 14.4 | 6.4 | x
CC(C)(O)C#Cc1ccc(C(=O)N2CCN(c3ccc(F)cc3)CC2)cc1 | 5.3 | 2.4 | -3.2 | 4.3 | 14.1 | 12.4 | x
COc1cc(C(C)=O)ccc1OCC(=O)N(CCC1=CCCCC1)c1c(N)n(Cc2ccccc2)c(=O)[nH]c1=O | x | 3.2 | 4.7 | 11.5 | 10.1 | 6.0 | x
CC(C)(C)n1nnnc1C(c1cccc(C#N)c1)N1CCCc2ccccc21 (stereo unspecified) | 4.2 | -1.2 | 43.0* | 36.0 | 37.1 | -3.2 | 25.4
Cn1cc(S(=O)(=O)N2CCCC2)cc1C(=O)N1CCN(c2ccccc2)CC1 | -0.4 | 0.9 | -2.1 | 5.4 | 12.3 | 15.4 | x
CCOC(=O)C1CCCN(C2CC(=O)N(c3ccccc3)C2=O)C1 (stereo unspecified) | -23.5 | 0.9 | 4.0 | 34.4 | 24.5 | 16.6 | x
O=C1c2cccc3c(N4CCCCC4)ccc(c23)C(=O)N1c1ccccn1 | 15.9 | 3.0 | -0.5 | 21.2 | 25.4 | 6.2 | x
CCCCC/C=C/C1=CC(=O)C[C@H](c2ccc(OC)c(OC)c2)C1 | 27.1 | x | 29.9 | 29.9 | 35.9 | 8.1 | x
Cc1ccc(C)c(S(=O)(=O)N2CCCC2CNC(=O)C(=O)NCc2ccccc2C)c1 (stereo unspecified) | -7.8 | -4.7 | 13.1 | 27.7 | 39.6 | 8.4 | x
O=C(CCn1c(=O)oc2cc(Cl)ccc21)Nc1ccc(O)cc1 | 3.6 | -2.3 | 4.3 | -12.8 | 8.8 | 12.3 | x
COc1ccc(NC(C)C(=O)Nc2cc(C(F)(F)F)ccc2N2CCOCC2)c(OC)c1 (stereo unspecified) | -3.1 | -17.8 | 40.6* | 28.4 | 32.8 | 11.0 | 14.6
COC(=O)C(C)(C)ONC(=O)Nc1ccccc1 | -1.0 | -0.5 | -7.9 | 5.8 | -2.3 | -3.2 | x
CCCCn1c(N)c(N(CC(C)C)C(=O)c2ccco2)c(=O)[nH]c1=O | x | 0.0 | 0.8 | 7.6 | 8.8 | -10.3 | x
Cc1ccc(C(=O)CSC2=C(C#N)C(c3ccco3)C3=C(CC(C)(C)CC3=O)N2)cc1 (stereo unspecified) | -7.8 | 24.6 | 16.3 | 29.8 | 24.3 | 17.1 | x
C[n+]1cn(Cc2ccc(C#N)cc2)c2ccccc21 | 1.0 | 3.5 | 3.4 | 18.7 | 5.3 | 13.8 | x
CCc1ccc(/C=N/NC(=O)c2cc(-c3ccccc3OC)nc3ccccc23)s1 | -2.9 | 30.5 | 30.5 | 24.6 | 37.8 | 9.3 | x
COc1ccccc1-c1cc(C(F)(F)F)nc(S(=O)(=O)CCCC(=O)O)n1 | x | -1.5 | 10.3 | 29.5 | 26.7 | 4.9 | x
